Compounds with a hit are over-represented: about 0.5% of the library has one in this group of screens.
E coli growth-1 = blocks Escherichia coli growth. OD600 absorbance (concentration not given with the values). actives 0.21% (n = 330,000). OD600, 23 h; stronger effect = lower value;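 active = OD600 absorbance below the run mean of sample wells minus 3.6 SD, in any replicate, cut at about 0.56 in these data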
AddAB inh = less growth of phage-infected E. coli with AddAB. inhibition, % at 11.9 µM. E. coli expressing H. pylori AddAB, absorbance growth. AID 435030. actives 0.29% (n = 330,000); in the data active = inhibition above about 12%;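 also: 0% = vehicle wells of infected cells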
Tat transport = inhibitors of E. coli Tat protein transport | E. coli MC4100 TorA-mCherry Tat export, fluorescence | inhibition, % at 10 µM | actives 0.036% (n = 340,000) | AID 488895;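 active = mean replicate inhibition at least 50% and at least half of replicates individually reaching 50%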;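 also: exported cargo escapes ClpAP degradation while cytoplasmic cargo is degraded and loses fluorescence; 0% = median of neutral control wells and 100% = median of NaSCN control wells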
E coli growth-2 = counter-screen for AddAB inhibitors: E. coli growth inhibition | E. coli V3065 growth, OD600 absorbance, 18 h | inhibition, % at 11.9 µM | actives 0.27% (n = 330,000) | AID 449728;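 active = inhibition above the campaign's mean inhibition across all tested compounds plus 3 SD, cut at about 9.9% in these data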;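 also: uninfected addAB+ strain grown without phage in ampicillin broth; 0% = DMSO wells and 100% = ciprofloxacin 0.95 µg/ml wells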
phage Ecoli inh = E. coli growth loss with phage present; growth absorbance; inhibition, % at 11.9 µM; actives 0.26% (n = 360,000); AID 651602; in the data active = inhibition above about 11%
AddAB conf = confirmation screen: growth loss of phage-infected E. coli expressing H. pylori AddAB; shares compounds with AddAB inh; actives 64% (n = 880); inhibition, % at 11.9 µM; AID 488942; E. coli V3065 expressing H. pylori AddAB, T4 phage, OD; T4 phage with gene 2 nonsense mutations;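 active = mean inhibition above a set limit taken from the earlier primary screen, cut at about 13% in these data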;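 also: higher means less bacterial growth since AddAB block lets phage replicate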
RecBCD counter = reduces growth of phage-infected RecBCD+ E. coli, AddAB inhibitor counter-screen; AID 488955; actives 73% (n = 880); shares compounds with AddAB inh; inhibition, % at 11.9 µM; E. coli V66 + mutant T4 phage, OD growth;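 active = mean inhibition above the mean of solvent-only control wells plus 3 SD, cut at about 4% in these data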;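 also: optical density read after an 18 h incubation at 37 °C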
Bact viability = counter-screen: bacterial growth inhibition; shares compounds with AddAB inh; bacterial viability, absorbance (AddAB counterscreen); inhibition, % at 11.9 µM; actives 35% (n = 880); AID 488956; in the data active = inhibition above about 25%
* hit, by the source's call.

Results for COc1ccc(C(NC(C)=O)c2cc(Cl)c3cccnc3c2O)cc1OC (configuration not stated) ?
AddAB inh: 10; Tat transport: -2; E coli growth-2: 9; phage Ecoli inh: 8

What do the screens show for `Cc1cc(Cl)ccc1OCCCC(=O)NNC(=O)c1ccccc1O`?
E coli growth-1: 0.71; AddAB inh: 17*; Tat transport: 2; E coli growth-2: 8; phage Ecoli inh: 10; AddAB conf: 8; RecBCD counter: 8.7*; Bact viability: 8

What do the screens show for `O=C(Nc1nc(-c2cccs2)c(C(=O)C(F)(F)F)s1)c1ccccc1`?
E coli growth-1: 0.69; AddAB inh: 7; Tat transport: 16; E coli growth-2: 3; phage Ecoli inh: 3

Results for CC1=CSC(=C(C#N)C(=O)N2CCOCC2)N1c1ccccc1 ?
E coli growth-1: 0.69

What do the screens show for `COc1ccccc1C=NNC(=Nc1ccc(C)cc1)c1nc2ccccc2s1`?
E coli growth-1: 0.68

What do the screens show for `CCOc1cc(N)c(Cl)cc1C(=O)NCC1CN(Cc2ccc(F)cc2)CCO1` (configuration not stated)?
E coli growth-1: 0.064*; AddAB inh: 99*; Tat transport: 3; E coli growth-2: 93*; phage Ecoli inh: 5; AddAB conf: 101*; RecBCD counter: 12*; Bact viability: 98*

Results for CC[n+]1c(C)sc2c3ccsc3ccc21 ?
E coli growth-1: 0.67; AddAB inh: -1; Tat transport: 8; E coli growth-2: 1; phage Ecoli inh: 4

What do the screens show for `Cc1occc1C(=O)NN=CC1=C(N2CCOCC2)/C(=C\c2ccc(Cl)cc2Cl)CC1`?
E coli growth-1: 0.73

Results for CSC(=S)N/N=C/c1ccc(N(C)C)cc1 ?
AddAB inh: 16*; Tat transport: 5; E coli growth-2: 7; phage Ecoli inh: 3; AddAB conf: 53*; RecBCD counter: 7.4*; Bact viability: 30*

What do the screens show for `COc1cc(NS(=O)(=O)c2ccc(NC(=S)NC(=O)c3sc4ccccc4c3Cl)cc2)ncn1`?
E coli growth-1: 0.72; AddAB inh: 13*; Tat transport: 6; E coli growth-2: 5; phage Ecoli inh: 8; AddAB conf: -2; RecBCD counter: 2; Bact viability: 0

How did CCCC(=O)NC(c1ccccc1Cl)c1ccc2cccnc2c1O (configuration not stated) do in these assays?
AddAB inh: 34*; Tat transport: 2; E coli growth-2: 35*; phage Ecoli inh: 26*; AddAB conf: 29*; RecBCD counter: 27*; Bact viability: 26*

What do the screens show for `Cc1ccc(CCNC(=O)c2cc(S(=O)(=O)N3CCOCC3)cn2C)cc1`?
E coli growth-1: 0.71; AddAB inh: 0; Tat transport: -6; E coli growth-2: 1; phage Ecoli inh: 1

Results for O=C(NN=Cc1cccnc1)C1c2ccccc2Oc2ccccc21 ?
E coli growth-1: 0.61

Results for Cc1noc(C)c1NC(=O)Nc1ccc2c(c1)CC(=O)N(C(C)CO)CC(C)C(CN(C)C(=O)Nc1cccc3ccccc13)O2 (configuration not stated) ?
E coli growth-1: 0.66

Results for O=C(NCc1cccs1)C1CCN(S(=O)(=O)c2cccc3cccnc23)CC1 ?
E coli growth-1: 0.76; AddAB inh: 17*; Tat transport: -5; E coli growth-2: 4; phage Ecoli inh: 1; AddAB conf: -2; RecBCD counter: 2; Bact viability: -2

Results for CCOc1ccc(NC(=O)NNC(=O)c2ccc3ccccc3c2O)cc1 ?
E coli growth-1: 0.68; AddAB inh: 13*; Tat transport: -8; E coli growth-2: 12*; phage Ecoli inh: 11; AddAB conf: 9; RecBCD counter: 12*; Bact viability: 11

Results for O=C(C=Cc1ccccc1O)c1ccccc1O ?
E coli growth-1: 0.57; Tat transport: -4; phage Ecoli inh: 2

How did C=CC1c2ccccc2N(S(=O)(=O)c2ccc(C)cc2)C(c2ccccc2C(F)(F)F)C1(C#N)C#N (configuration not stated) do in these assays?
E coli growth-1: 0.73

Results for Cc1ccc(-n2c(-c3ccc(Br)cc3)c[n+]3c2CCc2ccc4cccnc4c2-3)cc1 ?
E coli growth-1: 0.49*; AddAB inh: 31*; Tat transport: -8; E coli growth-2: 24*; phage Ecoli inh: 5; AddAB conf: 76*; RecBCD counter: 5.5*; Bact viability: 21

How did Cn1nnnc1SCC1=C(C(=O)O)N2C(=O)C(NC(=O)C3CC3c3ccccc3)C2SC1 (configuration not stated) do in these assays?
E coli growth-1: 0.64; AddAB inh: 1; Tat transport: -22; E coli growth-2: 1; phage Ecoli inh: 4

What do the screens show for `CCCOc1ccc(S(=O)(=O)n2cc(F)c(=O)[nH]c2=O)cc1`?
E coli growth-1: 0.69; AddAB inh: 13*; Tat transport: 2; E coli growth-2: 6; phage Ecoli inh: 3; AddAB conf: 11; RecBCD counter: 1; Bact viability: 5

What do the screens show for `CCn1cc(C(=O)O)c(=O)c2cnc(N3CCN(C(=S)Nc4ccccc4Cl)CC3)nc21`?
E coli growth-1: 0.54; AddAB inh: 97*; Tat transport: -6; E coli growth-2: 84*; phage Ecoli inh: 0; AddAB conf: 98*; RecBCD counter: 0; Bact viability: 32*

Results for COc1ccc(Cl)cc1C(=O)CSc1nc(N)cc(N)n1 ?
E coli growth-1: 0.67; AddAB inh: 98*; Tat transport: 3; E coli growth-2: 97*; phage Ecoli inh: 3; AddAB conf: -1; RecBCD counter: -1; Bact viability: -3

Results for O=C(CSc1nnc(-c2cccnc2)o1)Nc1ccc(F)cc1 ?
phage Ecoli inh: 4

Results for COCC1=C(C(=O)OC(C)OC(=O)OC(C)C)N2C(=O)[C@@H](NC(=O)/C(=N\OC)c3csc(N)n3)[C@H]2SC1 (some centres not stated) ?
AddAB inh: -1; Tat transport: -4; E coli growth-2: 2; phage Ecoli inh: 7

How did Cc1ccc(CNC(=O)C(=O)NCC2OCCN2S(=O)(=O)c2cccs2)cc1 (configuration not stated) do in these assays?
E coli growth-1: 0.73; AddAB inh: 95*; Tat transport: -5; E coli growth-2: 87*; phage Ecoli inh: 2; AddAB conf: 3; RecBCD counter: -1; Bact viability: -2

Results for O=C(c1ccccc1)c1c2c(cc3sc4ccccc4[n+]13)-c1cccc3cccc-2c13 ?
E coli growth-1: 0.48*; AddAB inh: 16*; Tat transport: 7; E coli growth-2: 5; phage Ecoli inh: 7; AddAB conf: 89*; RecBCD counter: 1; Bact viability: 19

Source: PubChem
